# Experimental data from publication PMC5540273 (PLoS ONE, 2017).
# Read-outs that look alike come from different tables or passages of the source.
# Experiments:
# Details in all cases: n = 1
# VRK2 = tested on: VRK2
# WEE1 = tested on: WEE1
# WEE2 = tested on: WEE2
# WNK1 = tested on: WNK1
# WNK2 = tested on: WNK2
# WNK3 = tested on: WNK3
# WNK4 = tested on: WNK4
# YANK1 = tested on: T1, YANK1
# T1 construct: gene STK32A
# YANK2 = tested on: T2, YANK2
# T2 construct: gene STK32B
# YANK3 = tested on: T3, YANK3
# T3 construct: gene STK32C
# YES = tested on: T4, YES
# T4 construct: gene YES1
# YSK1 = tested on: T5, YSK1
# T5 construct: gene STK25
# YSK4 = tested on: T6, YSK4
# T6 construct: gene MAP3K19
# ZAK = tested on: ZAK
# ZAP70 = tested on: ZAP70
# p38-alpha = tested on: T7, p38-alpha
# T7 construct: gene MAPK14
# p38-beta = tested on: T8, p38-beta
# T8 construct: gene MAPK11
# p38-delta = tested on: p38-delta
# p38-gamma = tested on: T9, p38-gamma
# T9 construct: gene MAPK12
# [1] = concentration: 1 μM, replicates: in singlicate
# 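Further: KINOMEscan kinase panel screen.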
compound,measurement,setting,value
O=C(O)COc1ncnc2cc(-c3ccc4[nH]ncc4c3)sc12,%Inh,VRK2; [1],8%
same,%Inh,WEE1; [1],0%
same,%Inh,WEE2; [1],6%
same,%Inh,WNK1; [1],7%
same,%Inh,WNK2; [1],32%
same,%Inh,WNK3; [1],1%
same,%Inh,WNK4; [1],23%
same,%Inh,YANK1; [1],12%
same,%Inh,YANK2; [1],4%
same,%Inh,YANK3; [1],14%
same,%Inh,YES; [1],0%
same,%Inh,YSK1; [1],0%
same,%Inh,YSK4; [1],83%
same,%Inh,ZAK; [1],6%
same,%Inh,ZAP70; [1],14%
same,%Inh,p38-alpha; [1],20%
same,%Inh,p38-beta; [1],16%
same,%Inh,p38-delta; [1],32%
same,%Inh,p38-gamma; [1],21%
Cc1ccc(NC(=O)Nc2cccc(C(F)(F)F)c2)cc1 [GSK955403],%Inh,VRK2; 1 µM,0%
same,%Inh,WEE1; 1 µM,3%
same,%Inh,WEE2; 1 µM,0%
same,%Inh,WNK1; 1 µM,0%
same,%Inh,WNK2; 1 µM,0%
same,%Inh,WNK3; 1 µM,0%
same,%Inh,WNK4; 1 µM,0%
same,%Inh,YANK1; 1 µM,0%
same,%Inh,YANK2; 1 µM,0%
same,%Inh,YANK3; 1 µM,0%
same,%Inh,YES; 1 µM,10%
same,%Inh,YSK1; 1 µM,0%
same,%Inh,YSK4; 1 µM,0%
same,%Inh,ZAK; 1 µM,39%
same,%Inh,ZAP70; 1 µM,0%
same,%Inh,p38-alpha; 1 µM,10%
same,%Inh,p38-beta; 1 µM,57%
same,%Inh,p38-delta; 1 µM,0%
same,%Inh,p38-gamma; 1 µM,46%
COC(=O)c1c(-c2ccccc2)c2cc(C(=O)O)ccc2c(=O)n1Cc1ccccc1,%Inh,VRK2; [1],0%
same,%Inh,WEE1; [1],0%
same,%Inh,WEE2; [1],0%
same,%Inh,WNK1; [1],0%
same,%Inh,WNK2; [1],0%
same,%Inh,WNK3; [1],0%
same,%Inh,WNK4; [1],3%
same,%Inh,YANK1; [1],0%
same,%Inh,YANK2; [1],3%
same,%Inh,YANK3; [1],2%
same,%Inh,YES; [1],0%
same,%Inh,YSK1; [1],0%
same,%Inh,YSK4; [1],0%
same,%Inh,ZAK; [1],0%
same,%Inh,ZAP70; [1],31%
same,%Inh,p38-alpha; [1],24%
same,%Inh,p38-beta; [1],19%
same,%Inh,p38-delta; [1],21%
same,%Inh,p38-gamma; [1],0%
COc1cc2nccc(Nc3ccc(NC(=O)c4ccc(C)cc4)c(O)c3)c2cc1OC.Cl [GW440132],%Inh,VRK2; [1],0%
same,%Inh,WEE1; [1],2%
same,%Inh,WEE2; [1],11%
same,%Inh,WNK1; [1],7%
same,%Inh,WNK2; [1],14%
same,%Inh,WNK3; [1],14%
same,%Inh,WNK4; [1],0%
same,%Inh,YANK1; [1],11%
same,%Inh,YANK2; [1],0%
same,%Inh,YANK3; [1],16%
same,%Inh,YES; [1],17%
same,%Inh,YSK1; [1],20%
same,%Inh,YSK4; [1],9%
same,%Inh,ZAK; [1],23%
same,%Inh,ZAP70; [1],0%
same,%Inh,p38-alpha; [1],0%
same,%Inh,p38-beta; [1],0%
same,%Inh,p38-delta; [1],23%
same,%Inh,p38-gamma; [1],0%
O=S(=O)(c1ccc(-c2ccnc3[nH]ccc23)cc1)N1CCCC1 [GSK846226],%Inh,VRK2; [1],0%
same,%Inh,WEE1; [1],8%
same,%Inh,WEE2; [1],2%
same,%Inh,WNK1; [1],5%
same,%Inh,WNK2; [1],7%
same,%Inh,WNK3; [1],3%
same,%Inh,WNK4; [1],0%
same,%Inh,YANK1; [1],11%
same,%Inh,YANK2; [1],0%
same,%Inh,YANK3; [1],0%
same,%Inh,YES; [1],8%
same,%Inh,YSK1; [1],21%
same,%Inh,YSK4; [1],63%
same,%Inh,ZAK; [1],0%
same,%Inh,ZAP70; [1],0%
same,%Inh,p38-alpha; [1],6%
same,%Inh,p38-beta; [1],0%
same,%Inh,p38-delta; [1],11%
same,%Inh,p38-gamma; [1],6%
Clc1cc(Cl)cc(Nc2ccnc(Nc3cc(Cl)cc(Cl)c3)n2)c1 [GSK175726],%Inh,VRK2; [1],6%
same,%Inh,WEE1; [1],6%
same,%Inh,WEE2; [1],0%
same,%Inh,WNK1; [1],0%
same,%Inh,WNK2; [1],0%
same,%Inh,WNK3; [1],22%
same,%Inh,WNK4; [1],32%
same,%Inh,YANK1; [1],0%
same,%Inh,YANK2; [1],0%
same,%Inh,YANK3; [1],14%
same,%Inh,YES; [1],20%
same,%Inh,YSK1; [1],3%
same,%Inh,YSK4; [1],0%
same,%Inh,ZAK; [1],2%
same,%Inh,ZAP70; [1],0%
same,%Inh,p38-alpha; [1],26%
same,%Inh,p38-beta; [1],0%
same,%Inh,p38-delta; [1],12%
same,%Inh,p38-gamma; [1],40%
COc1ccc(C2=C(Nc3cccc(C(=O)O)c3)C(=O)NC2=O)cc1 [SB-390765],%Inh,VRK2; [1],0%
same,%Inh,WEE1; [1],0%
same,%Inh,WEE2; [1],16%
same,%Inh,WNK1; [1],49%
same,%Inh,WNK2; [1],15%
same,%Inh,WNK3; [1],23%
same,%Inh,WNK4; [1],24%
same,%Inh,YANK1; [1],0%
same,%Inh,YANK2; [1],0%
same,%Inh,YANK3; [1],0%
same,%Inh,YES; [1],11%
same,%Inh,YSK1; [1],0%
same,%Inh,YSK4; [1],0%
same,%Inh,ZAK; [1],13%
same,%Inh,ZAP70; [1],0%
same,%Inh,p38-alpha; [1],4%
same,%Inh,p38-beta; [1],6%
same,%Inh,p38-delta; [1],2%
same,%Inh,p38-gamma; [1],29%
NC(=O)c1nnc2ccccc2c1N,%Inh,VRK2; [1],4%
same,%Inh,WEE1; [1],9%
same,%Inh,WEE2; [1],20%
same,%Inh,WNK1; [1],8%
same,%Inh,WNK2; [1],0%
same,%Inh,WNK3; [1],0%
same,%Inh,WNK4; [1],9%
same,%Inh,YANK1; [1],23%
same,%Inh,YANK2; [1],0%
same,%Inh,YANK3; [1],0%
same,%Inh,YES; [1],0%
same,%Inh,YSK1; [1],2%
same,%Inh,YSK4; [1],88%
same,%Inh,ZAK; [1],0%
same,%Inh,ZAP70; [1],0%
same,%Inh,p38-alpha; [1],71%
same,%Inh,p38-beta; [1],0%
same,%Inh,p38-delta; [1],0%
same,%Inh,p38-gamma; [1],43%
O=C(Nc1ccc2c(c1)OCO2)NC1CCN(c2ccnc(Nc3ccc(F)cc3)n2)C1 (centres unmarked) [GSK1379724],%Inh,VRK2; [1],0%
same,%Inh,WEE1; [1],11%
same,%Inh,WEE2; [1],4%
same,%Inh,WNK1; [1],8%
same,%Inh,WNK2; [1],3%
same,%Inh,WNK3; [1],31%
same,%Inh,WNK4; [1],11%
same,%Inh,YANK1; [1],9%
same,%Inh,YANK2; [1],0%
same,%Inh,YANK3; [1],5%
same,%Inh,YES; [1],0%
same,%Inh,YSK1; [1],0%
same,%Inh,YSK4; [1],39%
same,%Inh,ZAK; [1],28%
same,%Inh,ZAP70; [1],0%
same,%Inh,p38-alpha; [1],0%
same,%Inh,p38-beta; [1],0%
same,%Inh,p38-delta; [1],37%
same,%Inh,p38-gamma; [1],0%
Cl.c1ccc(-c2n[nH]cc2-c2ccnc(-c3ccc(CN4CCOCC4)cc3)c2)nc1 [GW776245],%Inh,VRK2; [1],0%
same,%Inh,WEE1; [1],16%
same,%Inh,WEE2; [1],0%
same,%Inh,WNK1; [1],0%
same,%Inh,WNK2; [1],0%
same,%Inh,WNK3; [1],0%
same,%Inh,WNK4; [1],0%
same,%Inh,YANK1; [1],0%
same,%Inh,YANK2; [1],0%
same,%Inh,YANK3; [1],0%
same,%Inh,YES; [1],0%
same,%Inh,YSK1; [1],0%
same,%Inh,YSK4; [1],0%
same,%Inh,ZAK; [1],13%
same,%Inh,ZAP70; [1],0%
same,%Inh,p38-alpha; [1],17%
same,%Inh,p38-beta; [1],23%
same,%Inh,p38-delta; [1],7%
same,%Inh,p38-gamma; [1],55%
COc1cccc(-c2cc(-c3c[nH]nc3-c3ccccn3)ccn2)c1 [GW680338],%Inh,VRK2; [1],24%
same,%Inh,WEE1; [1],19%
same,%Inh,WEE2; [1],4%
same,%Inh,WNK1; [1],0%
same,%Inh,WNK2; [1],17%
same,%Inh,WNK3; [1],26%
same,%Inh,WNK4; [1],25%
same,%Inh,YANK1; [1],2%
same,%Inh,YANK2; [1],0%
same,%Inh,YANK3; [1],0%
same,%Inh,YES; [1],0%
same,%Inh,YSK1; [1],0%
same,%Inh,YSK4; [1],0%
same,%Inh,ZAK; [1],0%
same,%Inh,ZAP70; [1],10%
same,%Inh,p38-alpha; [1],27%
same,%Inh,p38-beta; [1],7%
same,%Inh,p38-delta; [1],20%
same,%Inh,p38-gamma; [1],0%
